CendR NRP1 mod: modulators of CendR peptide binding to NRP-1, primary screen, biochemical, fluorescence polarization, uHTS | FAM-RPARPAR peptide binding to NRP-1 | inhibition, % at 25 µM | 360,000 compounds, 0.85% hits | Neuropilin-1 (Homo sapiens), O14786;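 active = inhibition or corrected inhibition above about 18%, plus a signal ratio from 0.5 to 1.5, limit read from the data, passing the limit was not always enough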
MEKK3 PB1 HTS: modulators of MEKK3-MEK5 PB1 binding, primary screen, biochemical, wildtype MEKK3, multiplex bead flow cytometry, Alexa488-MEK5 | bead-based flow cytometry, Alexa488-MEK5 binding to MEKK3; actives lie on both sides; 0 = blocked by unlabeled MEK5, 100 = vehicle | Mitogen-activated protein kinase kinase kinase 3 (Homo sapiens), Q99759 | binding response (% of control), % at 10 µM | 290,000 compounds, 1.4% hits;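 active = binding response more than 3 SD above or below the average of its plate-row segment, actives on both sides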;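 note: Alexa488 bead fluorescence after subtracting the streptavidin-only scavenger bead signal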
SKN-1 block: suppressors of acrylamide-induced Pgst-4::GFP reporter in worms, primary screen, SKN-1 inhibitor project, whole organism, uHTS, GFP/RFP fluorescence ratio, strain VP596 | C. elegans VP596 Pgst-4::GFP/RFP ratio, 24 h | inhibition, % at 21.8 µM | 360,000 compounds, 0.49% hits;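 active = interference check ratio from 0.5 to 1.5 plus GFP to RFP signal ratio inhibition reaching or exceeding a fixed threshold, cut at about 30% in these data, passing the limit was not always enough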
MEKK2wt PB1 HTS: modulators of MEK5 binding to wildtype MEKK2, primary screen, biochemical, multiplex bead flow cytometry, Alexa488-MEK5; Mitogen-activated protein kinase kinase kinase 2 (Homo sapiens), Q9Y2U5; Alexa488-MEK5 binding to MEKK2 WT; actives lie on both sides; binding response (% of control), % at 10 µM; 290,000 compounds, 1.1% hits; in the data active = binding response below about 67% or above about 130%
MEKK2mut PB1 HTS: MEK5 binding signal on mutant MEKK2 PB1, primary screen, biochemical, multiplex bead flow cytometry, Alexa488-MEK5 | Alexa488-MEK5 binding to MEKK2 mutant | percent response, % at 10 µM | 290,000 compounds, 0.35% hits; in the data active = percent response above about 24%, passing the limit was not always enough
Starred values were filed as active, the others as inactive; / = no result given. Most compounds without a hit are left out; they make up all but 3.2% or so of the library.

SMILES	CendR NRP1 mod	MEKK3 PB1 HTS	SKN-1 block	MEKK2wt PB1 HTS	MEKK2mut PB1 HTS
O=[N+]([O-])c1ccc(N2CCCCC2)cc1NCCOc1ccccc1	-4	97	13	101	-1
COc1cc(C(O)c2nc(-c3csc4ccccc34)cs2)ccc1F (stereo not drawn)	8	/	7	/	/
O=c1[nH]c2ccc([N+](=O)[O-])cc2nc1/C=C(\O)c1ccccc1	84*	92	7	83	-5
COc1ccc(NC(=O)Cn2c(=O)n(CC3CCCO3)c(=O)c3ccccc32)c(OC)c1 (stereo not drawn)	9	100	-2	92	-2
c1ccc(-c2cc3c(N4CCOCC4)ncnc3s2)cc1	-3	101	38*	99	6
CC(=O)OCC(=O)[C@@]12OC3(CCCC3)O[C@@H]1C[C@H]1[C@@H]3CCC4=CC(=O)C=C[C@]4(C)[C@@]3(F)[C@@H](O)C[C@@]12C	1	85	-9	-3.0*	3
CC(=O)c1cccc(NC(=S)Nc2cccc3ccccc23)c1	6	104	-7	108	8
COc1cc(OC)cc(C(=O)NNC(=O)C2CCC2)c1	0	/	14	/	/
CN1CCC(N(C)C(=O)c2ccc(Cl)c(S(=O)(=O)N(C)c3ccc(Cl)cc3)c2)CC1	33*	/	12	/	/
COc1cc(C(=O)NCc2ccccc2)cc(Br)c1OC	21*	102	8	102	5
CC[C@H](C)[C@@H](C(=O)NCCCCCCCCCCC(=O)N1CCNCC1)n1cc(CCCCCN)nn1	6	/	-6	/	/
O=C(Cc1ccc([N+](=O)[O-])cc1)N1CCCCCC1	5	96	7	96	-3
COCC(C)n1c(C)cc(C(=O)COC(=O)c2ccc3c(c2)NC(=O)CS3)c1C (stereo not drawn)	30*	106	1	99	-1
CC(=O)Nc1ccc(C(=O)OCC(=O)NC(=O)NC(C)(C)C)cc1	0	98	45*	97	2
O=C(/C=C/[C@H]1O[C@@H](n2ccc(=O)[nH]c2=O)[C@H](O)[C@@H]1O)NCc1cccc2ccccc12	0	/	4	/	/
Clc1ccc2oc(-c3ccccn3)nc2c1	-24	101	39*	104	-1
O=C(Nc1ccccc1)Nc1csc2ccccc12	5	90	35*	97	-18
C=C(C)CC(NCCc1ccccc1)c1ccco1 (stereo not drawn)	3	98	-4	164*	-15
CCCCCCCCNC(=O)C(CCC(=O)OCc1ccccc1)NC(C)=O (stereo not drawn)	9	98	53*	104	2
Cc1ncc(CN2CCCC(C(=O)Nc3ccc(-c4cccc(F)c4)cc3)C2)n1C (stereo not drawn)	16	102	8	135	15
CC1CCc2c(C(=O)Nc3nccs3)csc2C1 (stereo not drawn)	2	100	37*	108	8
COc1cc(S(=O)(=O)N2CC(=O)Nc3ccccc32)ccc1NC(C)=O	6	102	-14	100	5
OCC[C@@H]1C[C@H](O)[C@@H](O)[C@@]2(CCCCO2)O1	27*	105	3	102	3
O=C(Nc1ccc(S(=O)(=O)NCc2ccccc2)cc1)C1CCCCC1	0	102	1	100	-2
COC(=O)C1=C(C)NC(C)=C(C(=O)OC)C1c1ccc(OC(=O)c2ccco2)cc1	6	104	35*	103	-1
CC1CCN(C(=O)COC(=O)Cc2c[nH]c3ccccc23)CC1	5	97	4	97	4
CNC(=S)NNC(=O)c1sc2cc(C(F)(F)F)cnc2c1-c1ccccn1	23*	125	1	110	0
CC(C)Cn1c(=O)c(CCC(=O)Nc2ccc(N3CCOCC3)cc2)nc2cc(Cl)ccc21	1	99	-6	100	3
Cn1cnnc1SCC(=O)Nc1cccc(S(=O)(=O)N2CCCCCC2)c1	1	100	-5	99	18
